Where “and” joins values, the source holds several entries; their conditions need not be identical. Equal entries are not always repeated. Where two headings read alike, the source gives them in different places.
How the values were obtained:
WNK4 = conditions: concentration: 1 μM, replicates: in singlicate; n = 1
YANK1 = test system: T1, YANK1; conditions: concentration: 1 μM, replicates: in singlicate, n = 1
T1 construct: gene STK32A

YANK2 = test system: T2, YANK2; conditions: concentration: 1 μM, replicates: in singlicate, n = 1
T2 construct: gene STK32B

YANK3 = test system: T3, YANK3; conditions: concentration: 1 μM, replicates: in singlicate, n = 1
T3 construct: gene STK32C

YES = test system: T4, YES; conditions: concentration: 1 μM, replicates: in singlicate; n = 1
T4 construct: gene YES1

YSK1 = test system: T5, YSK1; conditions: concentration: 1 μM, replicates: in singlicate; n = 1
T5 construct: gene STK25

YSK4 = test system: T6, YSK4; conditions: concentration: 1 μM, replicates: in singlicate, n = 1
T6 construct: gene MAP3K19

ZAK = conditions: concentration: 1 μM, replicates: in singlicate, n = 1
ZAP70 = conditions: concentration: 1 μM, replicates: in singlicate, n = 1
p38-alpha = test system: T7, p38-alpha; conditions: concentration: 1 μM, replicates: in singlicate, n = 1
T7 construct: gene MAPK14
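Further: KINOMEscan kinase panel screen.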

| Structure (SMILES) | %Inh (WNK4) | %Inh (YANK1) | %Inh (YANK2) | %Inh (YANK3) | %Inh (YES) | %Inh (YSK1) | %Inh (YSK4) | %Inh (ZAK) | %Inh (ZAP70) | %Inh (p38-alpha) | %Inh (YANK1; 1 µM) | %Inh (YANK2; 1 µM) | %Inh (YANK3; 1 µM) | %Inh (YSK4; 1 µM) | %Inh (ZAK; 1 µM) | %Inh (ZAP70; 1 µM) | %Inh (p38-alpha; 1 µM) |
| --- | --- | --- | --- | --- | --- | --- | --- | --- | --- | --- | --- | --- | --- | --- | --- | --- | --- |
| Nc1nc(-c2ccc3c(N)n[nH]c3c2)cc(N2CCCCC2)n1 [GSK2228768] | 0% | 0% | 0% | 0% | 0% | 1% | 0% | 0% | 0% | 0% |  |  |  |  |  |  |  |
| COC(=O)c1c(-c2ccccc2)c2cc(Cl)ccc2c(=O)n1Cc1ccc(S(C)(=O)=O)cc1 | 27% | 0% | 15% | 0% | 0% | 0% | 2% | 5% | 0% | 17% |  |  |  |  |  |  |  |
| O=C(Nc1ccccc1)Nc1ccc(Oc2ccc3nccn3n2)cc1 | 0% | 0% | 0% | 0% | 11% | 0% | 0% | 4% | 0% | 0% |  |  |  |  |  |  |  |
| FC(F)(F)c1ccc(-c2nn3ncccc3c2-c2ccnc(Nc3cccc(C(F)(F)F)c3)n2)cc1 [GW828205] | 0% | 0% | 0% | 0% | 0% | 0% | 0% | 0% | 42% | 0% |  |  |  |  |  |  |  |
| Cn1ccc2ncnc(Nc3ccc(Oc4cccc(Cl)c4)c(Cl)c3)c21 | 34% | 0% | 14% | 17% | 0% | 0% | 11% | 30% | 0% | 17% |  |  |  |  |  |  |  |
| O=C(NCCCN1CCCC1=O)c1cnc(NCc2cc(Cl)ccc2Cl)nc1NC1CCNCC1 | 0% | 1% | 0% | 0% | 0% | 5% | 54% | 0% | 0% | 0% |  |  |  |  |  |  |  |
| Nc1nccc2scc(-c3ccc4c(c3)CCN4C(=O)Cc3cc(F)ccc3F)c12 [GSK2587663] | 5% | 26% | 0% | 20% | 10% | 11% | 32% | 9% | 0% | 0% |  |  |  |  |  |  |  |
| FC(F)(F)c1cc(Nc2nccc(-c3c(-c4ccc(Cl)cc4)nn4ncccc34)n2)ccc1Cl [GW829351] | 0% | 0% | 0% | 4% | 0% | 0% | 0% | 0% | 0% | 43% |  |  |  |  |  |  |  |
| Nc1nc(-c2cccnc2)c(-c2ccnc3ccccc23)s1 [GW684083] | 39% | 20% | 18% | 0% | 18% | 0% | 60% | 78% | 0% | 40% |  |  |  |  |  |  |  |
| Cl.O=S(=O)(c1cccc(F)c1)c1ccc(Nc2ncnc3cc(Br)sc23)cc1Cl [GSK306886] | 0% | 0% | 0% | 0% | 14% | 30% | 0% | 6% | 0% | 42% |  |  |  |  |  |  |  |
| COc1ccc(-c2oc3ncnc(N)c3c2-c2ccc(OC)cc2)cc1 [SB-589132] | 55% | 19% | 12% | 21% | 44% | 6% | 57% | 9% | 0% | 7% |  |  |  |  |  |  |  |
| C[C@@H]1CCN(C(=O)CO)C[C@@H]1N(C)c1ncnc2[nH]ccc12 | 0% | 19% | 0% | 0% | 0% | 0% | 7% | 7% | 0% | 5% |  |  |  |  |  |  |  |
| COc1ccc(-c2nc3n(c2-c2ccncc2)CCC3)cc1 [SKF-104493] | 17% |  |  |  | 0% | 0% |  |  |  |  | 0% and 10% | 13% and 0% | 0% and 4% | 0% and 100% | 0% and 8% | 0% and 8% | 80% and 97.8% |
| CCc1nc(-c2cccc(C)c2)c(-c2ccnc(NC(=O)c3ccccc3)c2)s1 | 18% | 13% | 41% | 15% | 19% | 2% | 23% | 0% | 0% |  |  |  |  |  |  |  |  |
| Clc1ccc(-c2cc(-c3c[nH]nc3-c3ccccn3)ccn2)cc1 [GW681251] | 0% | 0% | 0% | 0% | 0% | 0% | 0% | 14% | 47% | 45% |  |  |  |  |  |  |  |
| Cn1cc(-c2ccc3c(c2)CCN3C(=O)Cc2cccc(C(F)(F)F)c2)c2c(N)ncnc21 [GSK2606414] | 0% | 10% | 0% | 19% | 0% | 0% | 34% | 0% | 0% | 0% |  |  |  |  |  |  |  |
| OCCOCCn1ccc2ncnc(Nc3ccc(Oc4cccc(Cl)c4)c(Cl)c3)c21 | 0% | 0% | 0% | 0% | 0% | 0% | 0% | 0% | 0% | 0% |  |  |  |  |  |  |  |

| Structure (SMILES) | %Inh (WNK4) | %Inh (YANK1) | %Inh (YANK2) | %Inh (YANK3) | %Inh (YES) | %Inh (YSK1) | %Inh (YSK4) | %Inh (ZAK) | %Inh (ZAP70) | %Inh (p38-alpha) | %Inh (YANK1; 1 µM) | %Inh (YANK2; 1 µM) | %Inh (YANK3; 1 µM) | %Inh (YSK4; 1 µM) | %Inh (ZAK; 1 µM) | %Inh (ZAP70; 1 µM) | %Inh (p38-alpha; 1 µM) |
| --- | --- | --- | --- | --- | --- | --- | --- | --- | --- | --- | --- | --- | --- | --- | --- | --- | --- |
| Fc1ccc(Nc2nccc(-c3c(-c4ccc(Cl)cc4)nn4ncccc34)n2)cc1F [GW829058] | 28% | 0% | 4% | 30% | 0% | 0% | 47% | 18% | 13% | 26% |  |  |  |  |  |  |  |
| O=C(Nc1ccccc1F)NC1CCN(c2ccnc(Nc3ccc(F)cc3)n2)C1 (stereo not drawn) [GSK1379722] | 28% | 0% | 6% | 21% | 14% | 2% | 28% | 0% | 0% | 6% |  |  |  |  |  |  |  |
| COc1ccc(NC(=O)Nc2ccc(C)c(-c3ccc(C(=O)Nc4ccncc4)cc3)c2)cc1 [GSK1398475] | 0% | 0% | 0% | 7% | 13% | 13% | 9% | 6% | 0% | 60% |  |  |  |  |  |  |  |
| CS(=O)(=O)CCNCc1ccc(-c2ccc3ncnc(Nc4ccc(OCc5ccccc5)c(Cl)c4)c3c2)o1.Cl [GW574783] | 22% | 0% | 24% | 8% | 1% | 0% | 2% | 0% | 0% | 0% |  |  |  |  |  |  |  |
| Cc1ccc(C)c(NC(=O)NCCNc2ccnc(Nc3ccc(F)cc3)n2)c1 [GSK1379878] | 23% | 0% | 0% | 0% | 0% | 0% | 0% | 34% | 0% | 6% |  |  |  |  |  |  |  |
| CC(C)N1CCC(n2cnc(-c3ccc(F)cc3)c2-c2ccnc(N)n2)CC1 [SB-223132] | 0% | 0% | 16% | 0% | 0% | 0% | 0% | 8% | 5% | 96.8% |  |  |  |  |  |  |  |
| COC(=O)c1cccc(NC(=O)NCCNc2ccnc(Nc3ccc(F)cc3)n2)c1 [GSK1379883] | 36% | 0% | 20% | 0% | 14% | 14% | 8% | 0% | 0% | 3% |  |  |  |  |  |  |  |
| Fc1cccc(COc2ccc(Nc3ncnc4sc(-c5ccc[nH]5)cc34)cc2Cl)c1 [GW707818] | 6% | 13% | 34% | 0% | 1% | 0% | 8% | 0% | 6% | 44% |  |  |  |  |  |  |  |
| Clc1cccc(-c2nc(Nc3ccncc3)c3ccccc3n2)c1 [GW873004] | 0% | 0% | 0% | 0% | 34% | 0% | 0% | 0% | 0% | 0% |  |  |  |  |  |  |  |
| CNc1nccc(-c2c(-c3ccc(F)cc3)ncn2CCCN2CCOCC2)n1 [SB-222516] | 0% | 0% | 0% | 0% | 0% | 0% | 7% | 6% | 5% | 13% |  |  |  |  |  |  |  |
| Cc1ccc(O)cc1Nc1cc(C(F)(F)F)nc2ccc(-c3ccncc3)cc12 [GW630823] | 0% | 0% | 0% | 0% | 23% | 0% | 0% | 10% | 0% | 8% |  |  |  |  |  |  |  |
| Clc1cc(Nc2ncnc3cc[nH]c23)ccc1OCc1ccccn1 | 25% | 12% | 3% | 51% | 0% | 0% | 34% | 18% | 0% | 18% |  |  |  |  |  |  |  |
| N#Cc1ccc(Oc2ccc(Nc3ncnc4cc[nH]c34)cc2Cl)cc1 | 19% | 19% | 22% | 0% | 0% | 0% | 20% | 18% | 0% | 19% |  |  |  |  |  |  |  |
| Cl.c1ccc(Cn2ccc3cc(Nc4ncnc5ccccc45)ccc32)cc1 [GW275568] | 6% | 18% | 0% | 0% | 15% | 7% | 4% | 6% | 1% | 2% |  |  |  |  |  |  |  |
| Cl.Cl.c1ccc(-c2cc3ccncc3cc2OC2CCNCC2)cc1 [GSK1122999] | 28% | 20% | 0% | 0% | 15% | 8% | 64% | 0% | 0% | 4% |  |  |  |  |  |  |  |
| COc1ccc(Nc2nccc(N3CCC(NC(=O)Nc4ccc5c(c4)OCO5)C3)n2)cc1 (stereo not drawn) [GSK1379745] | 24% | 3% | 15% | 16% | 0% | 0% | 7% | 0% | 0% | 12% |  |  |  |  |  |  |  |
| Fc1ccc(-c2ncn(CCCNCc3ccccc3)c2-c2ccncc2)cc1 | 0% | 17% | 0% | 7% | 17% | 0% | 9% | 10% | 11% | 77% |  |  |  |  |  |  |  |

— paper PMC5540273 (PLoS ONE, 2017)
